High-throughput results (PubChem)
A selection: hits, their analogues and other compounds. The true share with any hit is near 19%.
Giardia kill: kills Giardia lamblia. Giardia lamblia trophozoite viability. activity change, % at 7.66 µM, hits read low. 340,000 compounds, 0.15% hits. AID 540267; in the data active = activity change below about -80%; inconclusive = between about -30% and that limit;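 also: parasites exposed to compound for two days anaerobically before the ATP read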
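Luminescence from cellular ATP indicates surviving trophozoites (100 cells/well) following 48 hrs anaerobic compound treatment at 37 deg C; signal develops 15-30 min at room temperature.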
DT40 TDP1 no CPT: qHTS for Inhibitors of human tyrosyl-DNA phosphodiesterase 1 (TDP1): qHTS in cells in absence of CPT; 420,000 compounds, 15% hits; DT40 Tdp1-/- hTDP1 cells, no CPT, ATP luminescence, 48 h; Potency, µM (doses to about 46.2 µM), most hits filed as inhibitors; also: nearly all actives have a fitted effect of over 55% in size
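Compound effects on proliferation are scored in DT40 Tdp1-/-;hTDP1 cells in the absence of CPT. ATP levels (CellTiter-Glo luminescence) are recorded after a ≥48 hr, 37 °C incubation.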
IL1B secr inh: inhibitors of inflammasome signaling (IL-1 beta secretion); THP-1 LPS/ATP IL-1B secretion, AlphaLISA, 16 h; active compounds read low; activity change, % at 57.5 µM; 360,000 compounds, 4.7% hits; AID 743279; in the data active = activity change below about -50%; inconclusive = mostly about -30% to -49%
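THP-1 cells pretreated 1 hr with compounds (up to 57.5 uM final), then stimulated with LPS (250 ng/mL final) plus ATP (1.25 mM final); secreted IL-1B measured by AlphaLISA after 16 hr, decreased signal indicating inhibition.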
TDP1 inh: blocks human tyrosyl-DNA phosphodiesterase 1 | Q9NUW8 | recombinant TDP1, AlphaScreen DNA substrate cleavage | Potency, µM (top dose mostly 130 µM), actives largely listed as inhibitors | 350,000 compounds, 0.28% hits | AID 485290; also: nearly all actives have a fitted effect of over 40% in size
Target sequence (Q9NUW8 whole entry, looked up): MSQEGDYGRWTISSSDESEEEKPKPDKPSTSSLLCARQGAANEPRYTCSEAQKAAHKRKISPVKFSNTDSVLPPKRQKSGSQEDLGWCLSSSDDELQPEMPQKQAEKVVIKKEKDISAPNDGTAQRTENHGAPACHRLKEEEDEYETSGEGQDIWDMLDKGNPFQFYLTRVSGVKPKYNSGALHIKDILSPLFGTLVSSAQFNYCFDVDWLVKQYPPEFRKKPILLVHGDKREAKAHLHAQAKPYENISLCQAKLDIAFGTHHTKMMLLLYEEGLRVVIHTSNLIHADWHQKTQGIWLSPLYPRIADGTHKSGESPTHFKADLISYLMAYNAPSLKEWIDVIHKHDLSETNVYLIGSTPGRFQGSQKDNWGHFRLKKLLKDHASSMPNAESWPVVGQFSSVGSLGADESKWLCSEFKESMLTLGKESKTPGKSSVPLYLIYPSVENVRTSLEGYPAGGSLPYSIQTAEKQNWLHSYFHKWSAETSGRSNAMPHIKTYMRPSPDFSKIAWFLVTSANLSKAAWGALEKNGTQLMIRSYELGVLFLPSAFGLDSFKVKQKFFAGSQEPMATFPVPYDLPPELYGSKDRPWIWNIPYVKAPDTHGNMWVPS
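Compounds were preincubated with Tdp1 (1 nM final) for 15 min at room temperature before substrate (15 nM final) started a 5 min reaction; beads (10 ug/ml final) were then added for 10 min before AlphaScreen detection.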
DT40 TDP1 CPT: growth inhibition of DT40 Tdp1-/-;hTDP1 cells with camptothecin (screen for TDP1 inhibitors) | Potency, µM (highest dose often 46.2 µM), usual class: inhibitors | 420,000 compounds, 12% hits | chicken DT40 Tdp1-/-;hTDP1 cells + 20 nM CPT, ATP luminescence, 48 h | AID 686979; also: nearly all actives have a fitted effect of over 55% in size
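Cell growth measured by CellTiter-Glo luminescence after a minimum 48 h, 37 C compound exposure with 20 nM CPT in Tdp1-knockout DT40 cells stably expressing hTDP1, seeded 400/well; qHTS titration format.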
ELG1 repair inh: inhibitors of ELG1-dependent DNA repair in HEK293T cells; HEK293T ELG1-luciferase reporter, luminescence, 16 h; DNA damage induced by 5-fluorouridine; Potency, µM (titrated, usually from 46.1 µM), actives largely listed as inhibitors; 330,000 compounds, 2.3% hits; also: nearly all actives have a fitted effect of over 55% in size
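Quantitative HTS, concentration-response format. 2,000 cells/well co-treated with 5-fluorouridine and compound, 16 hr in 5% CO2 at 37 °C; ONE-Glo luminescence read after 30 min.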
Numbers stand for hits. Unless noted, calls follow the shape of the dose curve; as a rule, active = well fitted curve in the direction sought with a large enough effect; inconclusive = small, poorly fitted or top-dose-only effect, or another doubt; inactive = no such curve, though single readings can be large; an effect the other way counts as inactive or inconclusive.

Screening COc1ccccc1-c1cnc(C(O)c2cc(Cl)cc(Cl)c2)[nH]1 (stereo not given) returned DT40 TDP1 no CPT inconclusive, IL1B secr inh inactive and DT40 TDP1 CPT 20.6µM.
For Cc1nc2ccc(NC(=O)c3ccc(Cl)c(NC(=O)c4cccs4)c3)cc2s1 the results were Giardia kill inactive, DT40 TDP1 no CPT 21µM, IL1B secr inh inactive, TDP1 inh inactive, DT40 TDP1 CPT inconclusive and ELG1 repair inh inactive.
Cc1ccc(-c2cc(NC(=O)c3ccccc3[N+](=O)[O-])n[nH]2)cc1 was read as Giardia kill inactive, DT40 TDP1 no CPT 20.6µM, IL1B secr inh inactive, DT40 TDP1 CPT inconclusive and ELG1 repair inh inactive.
COC(=O)c1cc(C(=O)N2CCN(c3ncccn3)CC2)cc([N+](=O)[O-])c1 was read as Giardia kill inactive, DT40 TDP1 no CPT inactive, IL1B secr inh inactive, TDP1 inh inactive, DT40 TDP1 CPT inactive and ELG1 repair inh inactive.
`Clc1ccc(-c2nc3cnccn3c2NC2CCCC2)cc1` gave Giardia kill inactive, DT40 TDP1 no CPT 26µM, IL1B secr inh inactive, TDP1 inh inactive, DT40 TDP1 CPT inconclusive and ELG1 repair inh inactive.
For CC1(C(=O)NS(=O)(=O)c2ccc(C#N)cc2)CCN1C(=O)Cc1ccc(Cl)cc1Cl (stereo not given) the results were DT40 TDP1 no CPT inactive, IL1B secr inh inactive and DT40 TDP1 CPT inactive.
COc1ccccc1CNC(=O)CN(Cc1ccc(Cl)cc1)S(C)(=O)=O was read as Giardia kill inactive, DT40 TDP1 no CPT inconclusive, IL1B secr inh inactive, TDP1 inh inactive, DT40 TDP1 CPT inactive and ELG1 repair inh inactive.
CN(CC(=O)Nc1ccc(F)cc1)C(=O)c1cccc(S(=O)(=O)N2CCN(c3ccc(F)cc3)CC2)c1 was read as Giardia kill inactive, DT40 TDP1 no CPT 13µM, IL1B secr inh inactive, DT40 TDP1 CPT 15µM and ELG1 repair inh inconclusive.
COc1cc2nc(SCc3ccc(Cl)cc3Cl)n(Cc3cccs3)c(=N)c2cc1OC was read as Giardia kill inactive, DT40 TDP1 no CPT inconclusive, IL1B secr inh inconclusive, TDP1 inh inactive, DT40 TDP1 CPT inconclusive and ELG1 repair inh inconclusive.
For Cc1cc2c3c(c1)C1(C(=O)N3C(C)(C)CC2C)C(C#N)=C(N)Oc2cc(O)ccc21 (stereo not given) the results were Giardia kill inactive, DT40 TDP1 no CPT 25.1µM, IL1B secr inh inactive, TDP1 inh inactive, DT40 TDP1 CPT inactive and ELG1 repair inh inactive.
`COc1ccc(C2=NN(CCC(=O)NCCc3ccccc3)C(=O)CC2)cc1` gave DT40 TDP1 no CPT inactive, TDP1 inh inactive and DT40 TDP1 CPT inactive.
Screening COc1ccc2cc3cc(C(=O)NC4CC4)sc3nc2c1 returned Giardia kill inconclusive, DT40 TDP1 no CPT 18µM, IL1B secr inh inactive, TDP1 inh inactive, DT40 TDP1 CPT 23µM and ELG1 repair inh inconclusive.
COCCOC(=O)C1=C(C)NC2=C(C(=O)CCC2)C1c1cc2c(cc1Br)OCO2 (stereo not given) was read as Giardia kill inactive, DT40 TDP1 no CPT inactive, IL1B secr inh inactive, TDP1 inh inactive, DT40 TDP1 CPT inactive and ELG1 repair inh inactive.
For N#Cc1c(-c2ccccc2)nc(-c2ccccc2)nc1N1CCOCC1 the results were Giardia kill inactive, DT40 TDP1 no CPT inconclusive, IL1B secr inh inconclusive, TDP1 inh inactive, DT40 TDP1 CPT inactive and ELG1 repair inh 14.6µM.
Cc1nc2c(c(C)nn2-c2ccccc2)c(C)c1CCC(=O)NCCc1ccccc1 was read as DT40 TDP1 no CPT 20.6µM, TDP1 inh inactive and DT40 TDP1 CPT 20.6µM.
For Cc1ccc2nc(N3CCN(C(=O)c4ccco4)CC3)c3nncn3c2c1 the results were Giardia kill inactive, DT40 TDP1 no CPT 16µM, IL1B secr inh inactive, TDP1 inh inactive, DT40 TDP1 CPT inconclusive and ELG1 repair inh inconclusive.
COc1ccc(-n2c(CNc3ccc(C)cc3)nnc2SCc2ccccc2)cc1 was read as Giardia kill inactive, DT40 TDP1 no CPT 16µM, IL1B secr inh inactive, TDP1 inh inactive, DT40 TDP1 CPT inconclusive and ELG1 repair inh inconclusive.
